The list shows a part of the results. Results filed as inconclusive are left out. Activity calls are given as the source filed them. Calls follow the shape of the dose curve; as a rule, active = well fitted activation curve with a large enough effect; inconclusive = small, poorly fitted or top-dose-only effect; inactive = flat fitted curve, though single readings scatter.
biological target: Thyrotropin-releasing hormone receptor (Homo sapiens) (UniProt P34981); assay: qHTS for Small Molecule Agonists and Allosteric Enhancers of Human TRH Receptor: Confirmation Screen for Agonists; conditions: TRHR-expressing cells, agonist activation read-out; series mostly up to 46.1 µM; also: nearly all actives have a fitted effect of over 75% in size
From the text: NIH Chemical Genomics Center [NCGC]
NIH Molecular Libraries Probe Centers Network [MLPCN]
Assay Submitter (PI): Marvin Gershengorn
This project aims to identify small drug-like molecules that activate (agonists) the thyrotropin releasing hormone (TRH) receptor (TRHR) or enhance its TRH-stimulated activity (allosteric enhancers). TRHR, a drug-accessible cell surface receptor expressed in specific brain regions, and its ligand TRH have been implicated in several central nervous system disorders, including depression and anxiety. Small molecule TRHR agonists or allosteric enhancers that are metabolically stable and able to cross the blood-brain barrier might serve as probes to elucidate the roles of brain TRH receptors in animal models, and might be valuable as lead compounds for the development of drugs to treat patients with central nervous system disorders.
Upon TRHR-Gq activation in TRHR cells, intracellular calcium is released from stores in the endoplasmic reticulum.
For the HTS assay freshly prepared cells are plated at a density of 2000/well in 3 ul of complete DMEM medium containing 10% serum in 1536-well plates and cultured over night at 37 C in a humidified incubator with 5% CO2. The next day, 2 ul of a no wash calcium dye (ABD Bioquest) was added to the cells and plates were incubated at room temperature for 1 hour. For the assay, assay plates were loaded into the FDSS kinetic plate reader. A 10 cycle (1 second/cycle) baseline measurement is taken and then the FDSS online 1536 pintool delivers 23 nl of compound library (as well as TRH controls) to the plate. The plate is measured for kinetically at 1 cycle/sec for 180 seconds and is considered to be the agonist portion of the assay (eg, compounds which activate a positive calcium response during this portion are flagged as potential agonists). Following the 180 second read, 1 ul of either an EC20 (positive modulation assay) is delivered by an onboard pipette head. Measurements are taken kinetically for an additional 180 seconds.
TRHR FDSS Screening Protocol
1. Reagent, 3 uL 2000 cells/well 1536 TC treated Black plate in media containing 10% FCS
2. Time, 18 hours, 33.5C 5% CO2 (cells grown at 37C)
3. Reagent, 2 uL ABD fluo-8 Ca dye
4. Time, 30 min-1.5hrs hours, Room temp (6 plates/batch)
5. Detector, EX 480/EM 530C, FDSS 10 cycles baseline (1sec/cycle)
6. Compound, 23 nL of stock solution from library
7. Detector, EX 480/EM 530C, FDSS 230 cycles (1sec/cycle) Agonist mode
8. Compound, 1 ul EC20 of TRH made up in HEPES HBSS, 10 nM final
9. Detector, EX 480/EM 530C, FDSS 100 cycles (1sec/cycle) Potentiator mode
Potency is read from the fitted curve at half-maximal effect.

Sequence of Thyrotropin-releasing hormone receptor (Homo sapiens) (P34981 whole entry, looked up): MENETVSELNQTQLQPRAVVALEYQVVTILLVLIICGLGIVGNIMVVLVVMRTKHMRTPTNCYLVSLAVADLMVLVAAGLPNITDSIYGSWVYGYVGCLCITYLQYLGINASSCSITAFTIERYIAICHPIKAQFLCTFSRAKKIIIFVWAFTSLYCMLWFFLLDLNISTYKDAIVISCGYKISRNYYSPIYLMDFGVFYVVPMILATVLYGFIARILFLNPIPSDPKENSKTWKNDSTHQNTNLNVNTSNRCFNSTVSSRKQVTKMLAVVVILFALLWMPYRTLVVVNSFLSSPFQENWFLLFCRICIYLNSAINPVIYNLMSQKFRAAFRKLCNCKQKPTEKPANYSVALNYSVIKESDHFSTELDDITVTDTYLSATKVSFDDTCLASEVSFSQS

Row | Compound | Potency
1 | COc1cc(/C=C(\C#N)c2nc3ccccc3[nH]2)ccc1O | 20.6 µM (active)
